Test [1] is described as follows: yeast AGP1-GFP level changes, GLN3 branch – cell-based, multiplex flow cytometry, S. cerevisiae, primary screen (AID 1887).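 Note: AGP1-GFP fusion strain of S. cerevisiae within a five-strain barcoded multiplex.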 Conditions: 3 h, at 10 µM, active compounds read high.
Test [2] deals with Beta-2 adrenergic receptor (Homo sapiens) (UniProt P07550). Description: agonist-induced loss of surface beta2AR – cell-based, FAP fluorogen, flow cytometry, validation set, pilot screen (AID 504459;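 active = percent response above 42, roughly 3 SD of non-fluorescent test compounds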;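 note: agonist-driven loss of surface beta2AR via internalization measured by FAP dye flow cytometry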). Conditions: Am2.2-beta2AR cells, at 10 µM, active compounds read high.

Values without a mark were called inactive.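 Rule for the calls, unless noted: active = GFP signal above the screen-wide mean plus 3 SD, that is over about 124.5% of the solvent control; inconclusive = no reading because the compound's own fluorescence disturbed strain identification; inactive = the rest.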 Inconclusive results are not listed. Peptide text beside a SMILES is read from it.

Chain of Beta-2 adrenergic receptor (Homo sapiens) (P07550 whole entry, looked up): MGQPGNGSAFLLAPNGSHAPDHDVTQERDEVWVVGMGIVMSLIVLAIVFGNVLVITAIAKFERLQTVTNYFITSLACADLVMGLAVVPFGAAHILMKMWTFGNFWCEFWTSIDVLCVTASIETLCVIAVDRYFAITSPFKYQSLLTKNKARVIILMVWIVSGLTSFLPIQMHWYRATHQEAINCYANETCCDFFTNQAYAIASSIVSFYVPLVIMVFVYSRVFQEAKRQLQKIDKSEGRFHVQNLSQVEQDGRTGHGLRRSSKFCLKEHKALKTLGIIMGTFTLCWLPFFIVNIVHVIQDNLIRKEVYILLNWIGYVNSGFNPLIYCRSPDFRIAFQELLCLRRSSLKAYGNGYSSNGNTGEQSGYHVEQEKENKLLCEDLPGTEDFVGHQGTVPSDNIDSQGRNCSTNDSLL

In the case of `CN[C@H](C)[C@H](O)c1ccccc1`, the GFP response, % of DMSO in test [1] is 101%. For the same compound, the response in test [2] is -9.17%.

As for `O=C(O)CCCc1ccc(N(CCCl)CCCl)cc1`, the GFP response, % of DMSO in test [1] is 97.6%. On the same count and under the same terms, under `Cc1cccc(C)c1NC1=NCCCS1` stands 91.8%; under `CCNC(=S)N(C)CCc1cc2c(c(OC)c1C=C1C(=O)N(C)C(=O)N(C)C1=O)OCO2`, 96.1%. In the case of `S=C1NCCN1`, the GFP response, % of DMSO in test [1] was 99.6%. The same measure, in the same setting: with `NCC1(c2ccc3c(c2)OCCO3)CCCC1` the figure was 91.3%; with `Cc1cc(Cl)ccc1OCC(=O)O`, 103%. In the case of `CN[C@H]1C[C@H]2O[C@@](C)([C@H]1OC)n1c3ccccc3c3c4c(c5c6ccccc6n2c5c31)C(=O)NC4`, the GFP response, % of DMSO in test [1] is 90.8%. Further, in test [2], the response was 12%.

In the case of `Cc1ccc2c(c1)C1CN(C)CCC1N2C(=O)Nc1cccc(Cl)c1` (stereo not drawn), the GFP response, % of DMSO in test [1] is 102%. `Cc1cc(Cl)ccc1OC(C)C(=O)O` (stereo not drawn): the GFP response, % of DMSO in test [1] was 87.3%. In test [2], the response was -8.83%. The corresponding values for `C[N+](C)(C)Cc1ccccc1` are 110% and -3.98%. The corresponding values for `O=c1[nH]c2ccccc2n1CCCN1CCC(n2c(=O)[nH]c3cc(Cl)ccc32)CC1` are 101% and 2.71%. In the case of `c1ccc(Cn2ccnc2)cc1`, in test [1], the GFP response, % of DMSO was 98.2%.

`CN1C(=O)CN=C(c2ccc(Cl)cc2)c2cc(Cl)ccc21`: in test [1], the GFP response, % of DMSO was 92.2%. For the same compound, in test [2], the response is -17.9%.

Take `CC(C)(C)NCC(O)c1cc(Cl)c(N)c(Cl)c1` (stereo not drawn): the GFP response, % of DMSO in test [1] is 91.4%. Take `CC(C)[C@H]1C(=O)N2CCC[C@H]2[C@]2(O)O[C@](NC(=O)[C@@H]3C=C4c5cccc6[nH]cc(c56)C[C@H]4N(C)C3)(C(C)C)C(=O)N12`: in test [1], the GFP response, % of DMSO was 118%. Besides, the response in test [2] is -24.6%.

Take `Cc1ccc(/C=C2/C(=O)NC(=O)N(C)C2=O)cc1`: in test [1], the GFP response, % of DMSO is 93.6%. On to `NCCc1c[nH]c2ccc(F)cc12`, for which the GFP response, % of DMSO in test [1] was 100%. In addition, the response in test [2] was 1.11%. In the case of `CC(C)C[C@H](NC(=O)[C@@H]1CCCN1C(=O)[C@@H](N)Cc1ccc(O)cc1)C(=O)NCC(N)=O` (H-YPLG-NH2), the GFP response, % of DMSO in test [1] was 103%. For the compound `C[C@@H]1O[C@@H](O[C@H]2C[C@@H](O)[C@]3(CO)[C@H]4[C@H](O)C[C@]5(C)[C@@H](C6=CC(=O)OC6)CC[C@]5(O)[C@@H]4CC[C@]3(O)C2)[C@H](O)[C@H](O)[C@H]1O`, the GFP response, % of DMSO in test [1] was 116%. For the same compound, in test [2], the response is -22.9%. The corresponding values for `O=C(CCCN1CCC2(CC1)C(=O)NCN2c1ccccc1)c1ccc(F)cc1` are 113% and -35.8%. For `COc1ccc(Cc2nccc3cc(OC)c(OC)cc23)cc1OC` the same measures were 99.5% and 20.1%. The corresponding values for `COc1ccc2c(c1)CC1(CN2C)C(=O)NC(=O)N(CCc2ccccc2)C1=O` (stereo not drawn) are 97.8% and -3.63%. As to `[N-]=[N+]=NC1C[C@H](n2ccc(=O)[nH]c2=O)O[C@@H]1CO` (stereo partly drawn), in test [1], the GFP response, % of DMSO is 104%. In the case of `CC(Cc1ccccc1)NCC(=O)Nc1cc(N(C)C)nc2ccccc12` (stereo not drawn), the GFP response, % of DMSO in test [1] was 103%. For the compound `CCN(CC)C(=O)N[C@H]1C[C@@H]2c3cccc4[nH]cc(c34)C[C@H]2N(C)C1`, the GFP response, % of DMSO in test [1] was 98.6%. Moreover, the response in test [2] was -25%. Regarding `C[C@H]1CCC/C=C/C2C[C@H](O)CC2[C@H](O)/C=C/C(=O)O1` (stereo partly drawn), the GFP response, % of DMSO in test [1] is 102%. Moreover, the response in test [2] was 28.3%.

Turning to `COC1=CC(=O)OC(/C=C/c2ccccc2)C1` (stereo not drawn), in test [1], the GFP response, % of DMSO was 103%. Consider `CC[C@@H](CO)NC(=O)[C@@H]1C=C2c3cccc4c3c(cn4C)C[C@H]2N(C)C1`, for which the GFP response, % of DMSO in test [1] was 94.5%.

On to `O=C1CC[C@@]2(O)[C@H]3Cc4ccc(O)c5c4[C@@]2(CCN3CC2CC2)[C@H]1O5`, for which the GFP response, % of DMSO in test [1] was 96.1%. In addition, in test [2], the response is -8.64%. As to `CN(C)[C@@H]1C(=O)C(C(N)=O)=C(O)[C@@]2(O)C(=O)C3=C(O)c4c(O)cccc4[C@@](C)(O)[C@H]3[C@H](O)[C@@H]12`, in test [1], the GFP response, % of DMSO is 103%. As to `CC(=O)C1=C(C)OC(N)=C(C(=O)OC(C)C)C12C(=O)Nc1ccccc12` (stereo not drawn), the GFP response, % of DMSO in test [1] was 101%. In the case of `COc1ccc(NC2=NCC(C)S2)cc1` (stereo not drawn), the GFP response, % of DMSO in test [1] was 96%. The response in test [2] is 5.38%. For `COc1ccc(OC)c(C(O)C(C)N)c1` (stereo not drawn) the same measures were 98.3% and -5.54%. As for `C[C@H]1CCC[C@H](O)CCCCCc2cc(O)cc(O)c2C(=O)O1`, the GFP response, % of DMSO in test [1] was 105%.

`CC(=O)[C@H]1CC[C@H]2[C@@H]3CC[C@H]4C[C@H](O)CC[C@]4(C)[C@H]3C(=O)C[C@]12C`: the GFP response, % of DMSO in test [1] was 90.4%.

Values taken from PubChem BioAssay.
